Compound activity: PubChem BioAssay, National Center for Advancing Translational Sciences (NCATS)
PINK1 modulator: changes PINK1 expression. PINK1 immunofluorescence, high-content cytometry, 24 h. AID 624263. hit rate 0.2% among 410,000. Potency, µM (doses to about 76.6 µM), without a hit: top-dose activation (PINK1 increase), hits mostly activators; active = well fitted activation curve with a large enough effect; inconclusive = small, poorly fitted or top-dose-only effect; cell line not stated here; note: potency is the fitted concentration of half-maximal effect; % of control where 0% means no effect; nearly all actives have a fitted effect of over 65% in size
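PINK1 protein level read as immunofluorescence by microplate cytometer in a fixed, stained stable cell line after 24 h exposure to five compound concentrations, with CCCP as control.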
S2 tox: viability counter-screen for ATXN expression inhibitors. hit rate 0.49% among 400,000. S2 cells (HEK-293 line with an ATXN2-luciferase reporter) viability, CellTiter-Fluor protease fluorescence, 24 h. Potency, µM (titrated, usually from 56.7 µM), usual class: cytotoxic; note: potency is the fitted concentration of half-maximal effect; nearly all actives have a fitted effect of over 40% in size
ATXN2 expr inh: ATXN2 expression inhibition; HEK-293 ATXN2-luciferase reporter, luminescence, 24 h; Potency, µM (highest dose often 57 µM), inactives show at the highest dose activity change, negative = inhibition, most hits filed as inhibitors; hit rate 0.72% among 360,000; note: potency is the fitted concentration of half-maximal effect; % is set by controls: 0 for no effect and ±100 for the full control effect; nearly all actives have a fitted effect of over 55% in size
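ATXN2-luciferase reporter cells (luciferase flanked by upstream and downstream ATXN2 gene portions) were treated 24 h at 37 °C with compounds at up to 57 uM. SteadyGlo luminescence gave expression; GF-AFC fluorescence gave viability.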
SW480 rereplic: DNA re-replication induction in SW480 cells; SW480 DNA re-replication, Hoechst DNA content imaging, 48 h; Potency, µM (top dose mostly 46.1 µM), for inactives: at the highest dose re-replication activation, actives largely listed as activators; hit rate 1.8% among 340,000; AID 624297; note: potency is the fitted concentration of half-maximal effect; % of control where 0% means no effect; nearly all actives have a fitted effect of over 55% in size
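Quantitative HTS format with DMSO vehicle controls; 48 hr drug incubation at 37 C, then 40 min Hoechst staining and scanning imager measurement at 405 nm excitation.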
IL-1B inflam inh: blocks inflammasome-driven IL-1 beta release; THP-1 LPS/ATP IL-1B secretion, AlphaLISA, 16 h; stronger effect = lower value; activity change, % at 57.5 µM; hit rate 4.7% among 360,000; AID 743279; in the data active = activity change below about -50%; inconclusive = mostly about -30% to -49%; note: % is set by controls: 0 for no effect and ±100 for the full control effect
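Secreted IL-1B measured by AlphaLISA bead assay after 16 h compound exposure of THP-1 cells; compounds (final up to 57.5 uM) added 1 h before LPS (250 ng/mL) and ATP (1.25 mM) stimulation; lower signal means less secretion.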
MCF10A rerep: inducers of DNA re-replication in MCF 10A breast cells; MCF 10A DNA re-replication, Hoechst nuclear intensity, 48 h; Potency, µM (top dose mostly 46.1 µM), inactives show top-dose activity, positive = re-replication, most hits filed as activators; AID 624296; hit rate 2.9% among 350,000; note: potency is the fitted concentration of half-maximal effect; % of control where 0% means no effect; nearly all actives have a fitted effect of over 50% in size
The depositor's hits bear a star; i = inactive; ? = inconclusive; nt = no result given; ! = not confirmed by another sample; [ ] = dose if it differs, or a comment. Sampled rows, rich in hits. Any-hit rate of the full collection: about 7.1%. Unless noted, calls come from the whole dose curve; as a rule, active = well fitted curve in the direction sought with a large enough effect; inconclusive = small, poorly fitted or top-dose-only effect, or another doubt; inactive = no such curve, though single readings can be large; an effect the other way counts as inactive or inconclusive.

SMILES | PINK1 modulator | S2 tox | ATXN2 expr inh | SW480 rereplic | IL-1B inflam inh | MCF10A rerep
CCCCOc1ccc2c(c1)C(=O)c1cc(O)ccc1-2 | -1% | i | 19% | 4% | -101* | ?
CCOC(=O)c1cc(-c2ccc(OC)cc2)n(CCC(=O)NCc2ccccc2OC)c1C | 2% | ? | ? | nt | nt | nt
O=C(c1ccc2c(c1)OCCO2)N1CCN(c2nc(-c3cccs3)nc3ccccc23)CC1 | 1% | nt | nt | nt | nt | nt
Cc1cccc(C(=O)Nc2cccc(C(=O)OCc3cc(=O)n4nc(C5CC5)sc4n3)c2)c1 | -2% | ? | 6% | nt | nt | nt
O=[N+]([O-])c1ccccc1/C=N\N1CCN(c2ccccc2)CC1 | -1% | i | nt | 1% | -19 | 14%
CCCN1CNc2c(c(=O)[nH]c(=S)n2CCc2ccc(OCC)c(OCC)c2)C1 | 0% | nt | nt | nt | nt | nt
CCc1cnc2c(c1SCCC(C)C)c(=O)n(C)c(=O)n2C | 7% | i | -11% | nt | nt | nt
CCOc1ccc(C(=O)NCCn2cc(SCC(=O)Nc3ccccc3)c3ccccc32)cc1 | 2% | ? | ? | nt | nt | nt
Cc1c(Cc2ccc3c(c2)OCO3)sc(NC(=O)c2cccc3ccccc23)c1C(N)=O | 9% | i | -14% | ? | -15 | ?
CCOC(=O)c1cc(=O)c2c(OCC(COc3cccc4oc(C(=O)OCC)cc(=O)c34)OC(=O)[C@@H](N)CCCCN)cccc2o1 | nt | i | 3% | nt | nt | nt
COc1ccccc1/C=N/NC(=O)C(=O)Nc1ccccc1OC(F)(F)C(F)F | 4% | i | 5% | -7% | -2 | ?
CC(=O)Nc1nc(C)c(-c2csc(Nc3ccccn3)n2)s1 | 0% | ? | 17% | 1% | -79*! | ?
NNc1nc2c(Cl)c(Cl)ccc2s1 | -2% | i | 20% | -2% | -60* | ?
COc1ccc(N=Cc2c(O)n(-c3cccc(C)n3)c(=O)c3ccccc23)c(OC)c1 | 45µM* | nt | -31% | -2% | nt | ?
Cc1cc(Nc2ccccc2Cl)nc(-c2ccccc2O)n1 | 3% | i | -3% | ? | -70* | ?
Cc1ccc(S(=O)(=O)N2C[C@H]3n4c(=O)ccc(=O)n4C[C@H](OC(=O)NCC4CCCCC4)[C@@]3(O)C2)cc1 | -1% | 22µM* | 16µM* | nt | -109* | nt
COc1ccc(-c2cc(C(=O)Nc3cccc(S(=O)(=O)NCc4ccco4)c3)c3ccccc3n2)cc1OC | 1% | i | nt | ? | ? | 12µM*
CCc1ccc2occ(CC(=O)Nc3c(C(=O)c4ccc(F)cc4)oc4ccccc34)c2c1 | 0% | i | -6% | nt | nt | nt
S=C1Nc2ccccc2CS1 | 0% | i | nt | nt | 15 | nt
Cc1ccc(S(=O)(=O)N2CCCCC2CCNC(=O)C(=O)NCc2ccccc2C)cc1 (centres undefined) | 1% | i | -35% | 21µM* | -7 | ?
CC(C)NC(=O)c1ccc(C=O)cc1 | nt | i | 5% | nt | nt | nt
N=c1c(C(=O)NCC2CCCO2)cc2c(=O)n3ccccc3nc2n1C1CCCC1 (centres undefined) | 0% | nt | -5% | ? | ? | 5.2µM*
COc1ccc(Nc2cc(C)c3ccccc3n2)cc1 | 5% | i | 32% | 8% | -97* | 8%
CC(=O)n1cc(N(C(=O)CCl)c2ccccc2)c2ccccc21 | 0% | nt | ? | 1.6µM* | -92* | 16µM*
O=C(NNC(=S)Nc1ccc(F)cc1)c1cccc([N+](=O)[O-])c1 | -1% | i | -12% | -4% | -16 | -2%
SMILES | PINK1 modulator | S2 tox | ATXN2 expr inh | SW480 rereplic | IL-1B inflam inh | MCF10A rerep
CC1=C(C(=O)Nc2cc(C(=O)N(C)Cc3ccccc3)ccc2C)SCCO1 | -2% | i | 1% | -38% | -55* | 2%
C#CCN(C)CC/C=C1\c2ccccc2CSc2ccccc21 | 3% | i | -14% | 16µM* | -8 | ?
O=C(CSc1nnc(-c2ccc(F)cc2)c2ccccc12)Nc1ccccc1 | 3% | i | 38% | 3% | -61* | -4%
COC(=O)[C@]1(Cc2ccccc2)N[C@H](CN(C)C(=O)Nc2ccc(Cl)cc2)[C@@H]2C(=O)N(Cc3ccccc3)C(=O)[C@@H]21 | 9% | i | 34% | -14% | -64* | ?
Cc1ccc(S(=O)(=O)NCC2CCC(C(=O)N3CCN(C)CC3)CC2)cc1 (centres undefined) | -1% | i | nt | ? | 20 | 18µM*
CCCS(=O)(=O)NC(=O)C1(C)CCCN(C(=O)c2c(F)cccc2F)C1 (centres undefined) | 1% | i | 6% | nt | -4 | nt
CCc1nc2cc(C(=O)NC3CCS(=O)(=O)C3)cc(NC(=O)c3ccccc3OC)c2n1C (centres undefined) | 2% | i | nt | nt | nt | nt
Cc1ccc(-n2ncc3c(NC4CCCCC4)ncnc32)cc1 | 4% | i | 78% | nt | nt | nt
COc1cc(/C=N\Nc2ccc([N+](=O)[O-])cc2)ccc1OCC(=O)Nc1ccc(C)c(C)c1 | 12% | ? | -25% | 21µM* | 55 | 5.8µM*
COc1ccccc1NS(=O)(=O)c1cc(NC(=O)c2ccc(Cl)nc2)ccc1Cl | ? | ? | 20µM* | 1% | -63* | 18µM*
O=C(Nc1cccn(Cc2c(Cl)cccc2Cl)c1=O)c1ccccc1Cl | -1% | i | -20% | 1% | ? | 16%
COc1cccc(C(=O)/C=C/c2ccc(SC)cc2)c1 | 11%[38.3 µM] | i | 1% | ? | -20 | ?
CCOc1ccc(-n2ccnc2SCC(=O)Nc2ccc3c(c2)OCO3)cc1 | -3% | nt | nt | nt | nt | nt
COc1ccc(C)cc1Nc1c2c(nc3ccccc13)CCC2 | ? | 6.3µM*! | ? | 2.9µM* | -82* | 1.6µM*
CCc1cccc(NC(=O)CC(c2ccc(OC)cc2)N2Cc3ccccc3C2=O)c1 (centres undefined) | 1% | nt | nt | nt | nt | nt
Cn1nccc1C(=O)Nc1sc2c(c1C#N)CCCC2 | 1% | i | 9% | 2% | ? | -13%
O=C(Nc1ccc(/C=C/c2ccc(NC(=O)c3cc(S(=O)(=O)O)c4cccnc4c3O)cc2S(=O)(=O)O)c(S(=O)(=O)O)c1)c1cc(S(=O)(=O)O)c2cccnc2c1O | nt | i | nt | nt | nt | nt
CCN(CC)S(=O)(=O)c1ccc(C)c(NC(=O)CNc2cccc(S(=O)(=O)N3CCOCC3)c2)c1 | 7% | ? | -8% | -527% | ? | ?
Cc1cc2c(cc1C)C(c1cc(Br)ccc1F)CC(=O)N2 (centres undefined) | 10% | i | -3% | ? | 2 | 7.3µM*
c1ccc(CN2CCN(CCOCCOc3cccc4ccccc34)CC2)cc1 | 3% | i | -2% | 4% | -81* | ?
CCc1ccc(/C=C2\SC(=S)N(CCC(=O)N3CCN(C)CC3)C2=O)cc1 | 11% | i | nt | ? | -7 | 16%
COc1ccc(CN(Cc2ccco2)C(=O)COc2ccccc2OC)cc1 | -1% | nt | nt | nt | nt | nt
CCc1ccc(-c2cc(C(F)(F)F)n3nc(C(=O)Nc4c(C)nn(Cc5ccc(F)cc5)c4C)cc3n2)s1 | -1%[38.3 µM] | nt | -11% | 8.2µM* | ? | ?
COc1cc(/C=C2\SC(=S)N(CCC(=O)Nc3ccccc3)C2=O)cc(OC)c1OC | 3% | i | -8% | -56% | 8 | 18µM*
